This is an account of results in PubChem BioAssay (EPA / NIEHS).

Active and inactive are the calls of the source. How the source made its calls: active means hit-call score of the fitted dose curve at least 0.9, where 1 is the maximum; inactive means score below 0.9.

Assay [1] in a line: ATG_CRE_CIS: Attagene CIS-FACTORIAL HepG2 Assay for human cAMP Responsive Element (CRE) binding protein 3 (AID 2282926). To be noted: HepG2 CRE cis-reporter, Attagene multiplexed mRNA; actives raise or lower the signal. In outline: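 We dosed HepG2 cells bearing multiple cis-promoter reporter units for 24 h and measured reporter mRNA by RT-PCR with capillary electrophoresis detection. Bidirectional concentration-response fitting used DMSO as negative control.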

Assay [2] deals with CCAAT/enhancer-binding protein beta (Homo sapiens) (UniProt P17676). The assay can be described thus: ATG_C_EBP_CIS: Attagene CIS-FACTORIAL HepG2 Assay for human CCAAT/Enhancer Binding Protein (C/EBP) beta (AID 2282927). To be noted: HepG2 Attagene cis-factorial transcription factor reporter; actives raise or lower the signal. In outline:
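HepG2 transiently transfected with multiplexed reporter units under cis-regulatory promoters reporting endogenous C/EBPb activity. After 24 h exposure, reporter mRNA assayed by RT-PCR, fluorescent labelling, HpaI digestion and capillary electrophoresis; bidirectional fitting versus DMSO.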

Assay [3] can be described thus: ATG_CMV_CIS: Attagene CIS-FACTORIAL HepG2 Assay for human CMV (Internal Marker) (AID 2282928).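 Further: endpoint acts as a background internal control marker rather than a target.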 To be noted: HepG2 CMV promoter reporter, transcription factor profiling; actives raise or lower the signal. In outline: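 CMV internal-marker background readout in transiently transfected HepG2 cells bearing cis-regulated reporter units. Reporter mRNA is measured 24 h after dosing by RT-PCR and capillary electrophoresis, with bidirectional fitting against DMSO.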

The nature of assay [4]: ATG_DR4_LXR_CIS: Attagene CIS-FACTORIAL HepG2 Assay for human Liver X Receptor (LXR), DR4 submotif (AID 2282929). To be noted: HepG2 Attagene DR4 cis-reporter, mRNA transcription; actives raise or lower the signal. In outline:
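Cells were transfected with multiple reporter transcription units, exposed to chemicals for 24 hours, then lysed for RNA. Reporter mRNA induction was measured by RT-PCR with capillary electrophoresis detection and fitted in both directions relative to DMSO.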

The target of assay [5] is Aryl hydrocarbon receptor (Homo sapiens) (UniProt P35869). The assay can be described thus: ATG_Ahr_CIS: Attagene CIS-FACTORIAL HepG2 Assay for human Aryl Hydrocarbon Receptor (Ahr) (AID 2282930). To be noted: HepG2 AhR cis-factorial reporter transcription; actives raise or lower the signal. In outline:
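HepG2 cells transiently transfected with cis-element-driven multiplexed reporter units; endogenous AhR activity read as reporter mRNA 24 h after dosing, via RT-PCR, 6-FAM labelling, HpaI digestion and capillary electrophoresis. Bidirectional fit relative to DMSO.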

Assay [6] is described as follows: ATG_AP_1_CIS: Attagene CIS-FACTORIAL HepG2 Assay for human Activator Protein 1 (AP-1) (AID 2282931). To be noted: HepG2 Attagene cis-factorial AP-1 reporter mRNA; actives raise or lower the signal. In outline: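 Endogenous transcription-factor activity in human HepG2 liver cells is read through a cis-promoter reporter transcript, sampled 24 h after dosing. Detection uses RT-PCR with capillary electrophoresis; values come from bidirectional fitting relative to DMSO.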

Assay [7] can be described thus: ATG_AP_2_CIS: Attagene CIS-FACTORIAL HepG2 Assay for human Activator Protein 2 (AP-2) (AID 2282932). To be noted: HepG2 AP-2 cis-reporter, Attagene transcription factor profiling; actives raise or lower the signal. In outline: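 Multiplexed mRNA reporter assay in HepG2: cis-regulated units report endogenous factor activity after 24 h treatment. Fluorescence from capillary electrophoresis of RT-PCR products gives the signal, with DMSO as baseline.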

Assay [8] can be described thus: ATG_BRE_CIS: Attagene CIS-FACTORIAL HepG2 Assay for human Bone Morphogenetic Protein (BMP) Response Element (BRE) (AID 2282933). To be noted: HepG2 BMP response element reporter, Attagene transcription factor profiling; actives raise or lower the signal. In outline:
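HepG2 cells transiently transfected with multiplexed cis-element reporter units were dosed with chemical for 24 h. Reporter mRNA was measured by RT-PCR with fluorescent labelling, HpaI digestion and capillary electrophoresis; bidirectional fitting relative to DMSO.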

Assay [9] concerns the target Retinoic acid receptor alpha (Homo sapiens) (UniProt P10276). The assay can be described thus: ATG_DR5_RAR_CIS: Attagene CIS-FACTORIAL HepG2 Assay for human Retinoic Acid Receptor Alpha (RARE), DR5 submotif (AID 2282934). As to conditions: HepG2 Attagene cis-factorial RARE DR5 reporter, mRNA; actives raise or lower the signal. In outline: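 HepG2 cells transiently transfected with multiplexed reporter units; DR5 cis-element drives reporter through endogenous transcription factors. After 24 h dosing, reporter mRNA quantified by RT-PCR, fluorescent labeling, HpaI digestion and capillary electrophoresis; bidirectional fitting versus DMSO.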

Assay [10] in a line: ATG_E_Box_CIS: Attagene CIS-FACTORIAL HepG2 Assay for human Enhancer Box (E-box) (AID 2282936). As to conditions: HepG2 E-box cis-reporter transcription, actives raise or lower the signal. In outline:
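First, HepG2 cells receive multiple cis-regulated reporter constructs by transient transfection. Next, chemicals are applied for 24 h. Finally, reporter mRNA is quantified via RT-PCR and capillary electrophoresis, with DMSO as baseline.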

Assay [11] is described as follows: ATG_M_61_CIS: Attagene CIS-FACTORIAL HepG2 Assay for M61 Transcription Factor (Internal Marker) (AID 2282937). As to conditions: HepG2 Attagene CIS-FACTORIAL M61 internal marker reporter; actives raise or lower the signal. In outline: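 Cells were transfected with reporter units under cis-regulatory promoters, treated with chemicals for 24 h, then lysed for RNA. Reporter transcripts were quantified by RT-PCR and capillary electrophoresis, and activity was fitted bidirectionally against DMSO.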

A short description of assay [12]: ATG_EGR_CIS: Attagene CIS-FACTORIAL HepG2 Assay for human Early Growth Response 1 (EGR1) (AID 2282938). As to conditions: HepG2 Attagene CIS-FACTORIAL EGR reporter mRNA; actives raise or lower the signal. In outline: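 Endogenous TF activity in HepG2 liver cells was gauged through cis-promoter reporter constructs transiently transfected. After 24 h dosing, reporter mRNA was quantified by RT-PCR and capillary electrophoresis, and curves fitted in both directions versus DMSO.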

Assay [13] can be described thus: ATG_M_19_CIS: Attagene CIS-FACTORIAL HepG2 Assay for M19 Transcription Factor (Internal Marker) (AID 2282939). As to conditions: HepG2 Attagene CIS-FACTORIAL M19 internal marker reporter; actives raise or lower the signal. In outline:
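HepG2 cells transiently transfected with cis-regulated multiple reporter transcription units were dosed for 24 h; reporter mRNA was quantified by RT-PCR, 6-FAM primer-extension labelling, HpaI digestion and capillary electrophoresis, with bidirectional fitting against DMSO baseline.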

Assay [14] is described as follows: ATG_ERE_CIS: Attagene CIS-FACTORIAL HepG2 Assay for Estrogen Response Element (ERE) (AID 2282940). As to conditions: HepG2 ERE cis-reporter, Attagene RNA transcript; actives raise or lower the signal. In outline:
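HepG2 cells transiently transfected with cis-promoter-driven multiplexed reporter transcription units report endogenous TF activity. After 24 h compound exposure, reporter mRNA is quantified by RT-PCR with capillary electrophoresis fluorescence; bidirectional fitting versus DMSO baseline.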

The nature of assay [15]: ATG_Ets_CIS: Attagene CIS-FACTORIAL HepG2 Assay for human Erythroblast Transformation Specific (ETS) (AID 2282941). To be noted: HepG2 ETS cis-reporter transcription, actives raise or lower the signal. In outline:
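HepG2 cells transfected with multiple cis-regulated reporter units measuring endogenous ETS-driven transcription, 24 h after dosing. Reporter mRNA quantified by RT-PCR with capillary electrophoresis; bidirectional fit relative to DMSO.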

Assay [16] addresses Hepatocyte nuclear factor 3-beta (Homo sapiens) (UniProt Q9Y261). The assay can be described thus: ATG_FoxA2_CIS: Attagene CIS-FACTORIAL HepG2 Assay for human Forkhead box A2 (FOXA2) (AID 2282942). As to conditions: HepG2 cis-reporter transcription factor activity, 24 h; actives raise or lower the signal. In outline:
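Endogenous transcription factor activity was read in HepG2 cells carrying transiently transfected cis-promoter reporter units. After 24 h dosing, reporter mRNA was quantified by RT-PCR and capillary electrophoresis, and values fitted bidirectionally versus DMSO.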

Assay [17] can be described thus: ATG_FoxO_CIS: Attagene CIS-FACTORIAL HepG2 Assay for human Forkhead box O (FoxO) (AID 2282943). As to conditions: HepG2 Attagene cis-reporter, FoxO element, mRNA; actives raise or lower the signal. In outline:
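HepG2 cells transiently transfected with cis-element-driven reporter units report endogenous FoxO activity. After 24 h chemical exposure, reporter mRNA quantified by RT-PCR, fluorescent labeling, HpaI digestion and capillary electrophoresis; bidirectional fit versus DMSO.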

A short description of assay [18]: ATG_GATA_CIS: Attagene CIS-FACTORIAL HepG2 Assay for human GATA Binding Protein (AID 2282944). As to conditions: HepG2 GATA cis-element reporter, Attagene multiplex mRNA; actives raise or lower the signal. In outline: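 HepG2 cells transiently transfected with multiplexed cis-element reporter units reflecting endogenous transcription factor activity; reporter mRNA measured after 24 h dosing by RT-PCR, 6-FAM labeling, HpaI digestion and capillary electrophoresis. Bidirectional fitting versus DMSO baseline.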

Assay [19] is described as follows: ATG_GLI_CIS: Attagene CIS-FACTORIAL HepG2 Assay for human Zinc Finger Protein GLI1 (AID 2282945). To be noted: HepG2, Attagene cis-factorial reporter mRNA, GLI element; actives raise or lower the signal. In outline:
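Transiently transfected HepG2 cells report endogenous transcription factor activity via cis-element-driven reporter units. After 24 h compound exposure, reporter mRNA was measured by RT-PCR with capillary electrophoresis; bidirectional fitting against DMSO baseline.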

The target of assay [20] is Transcription factor E2F1 (Homo sapiens) (UniProt Q01094). The assay can be described thus: ATG_E2F_CIS: Attagene CIS-FACTORIAL HepG2 Assay for human E2F Transcription Factor 1 (AID 2282935). To be noted: HepG2 Attagene cis-reporter, E2F reporter RNA transcripts; actives raise or lower the signal. In outline:
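Measures reporter transcript levels via RT-PCR with capillary electrophoresis detection in HepG2 cells harboring cis-regulated reporter units; 24 h post-dose; bidirectional curve fitting with DMSO as baseline.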

Hepatocyte nuclear factor 3-beta (Homo sapiens), sequence (Q9Y261 whole entry, looked up): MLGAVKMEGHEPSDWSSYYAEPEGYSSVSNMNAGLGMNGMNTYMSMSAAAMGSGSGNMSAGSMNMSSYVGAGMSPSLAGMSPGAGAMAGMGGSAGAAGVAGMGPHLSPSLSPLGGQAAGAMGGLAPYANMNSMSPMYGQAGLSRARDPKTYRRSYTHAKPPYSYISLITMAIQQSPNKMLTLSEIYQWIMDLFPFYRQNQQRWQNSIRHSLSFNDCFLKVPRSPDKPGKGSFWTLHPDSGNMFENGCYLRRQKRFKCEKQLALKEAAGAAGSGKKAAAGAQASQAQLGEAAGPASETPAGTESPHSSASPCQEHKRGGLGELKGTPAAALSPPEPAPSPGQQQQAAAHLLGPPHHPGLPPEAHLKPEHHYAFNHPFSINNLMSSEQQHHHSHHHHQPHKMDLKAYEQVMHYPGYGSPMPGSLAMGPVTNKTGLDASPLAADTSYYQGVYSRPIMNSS
CCAAT/enhancer-binding protein beta (Homo sapiens), sequence (P17676 whole entry, looked up): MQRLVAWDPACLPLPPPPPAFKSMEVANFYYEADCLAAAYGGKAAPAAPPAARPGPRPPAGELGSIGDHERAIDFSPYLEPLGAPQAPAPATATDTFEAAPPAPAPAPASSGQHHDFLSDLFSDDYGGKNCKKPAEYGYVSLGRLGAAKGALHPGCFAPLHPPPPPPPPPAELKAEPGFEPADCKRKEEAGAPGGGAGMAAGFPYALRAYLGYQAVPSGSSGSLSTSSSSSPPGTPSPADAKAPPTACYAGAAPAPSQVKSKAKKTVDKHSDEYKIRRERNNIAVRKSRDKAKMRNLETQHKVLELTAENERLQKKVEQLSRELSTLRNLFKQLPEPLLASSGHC
Aryl hydrocarbon receptor (Homo sapiens), sequence (P35869 whole entry, looked up): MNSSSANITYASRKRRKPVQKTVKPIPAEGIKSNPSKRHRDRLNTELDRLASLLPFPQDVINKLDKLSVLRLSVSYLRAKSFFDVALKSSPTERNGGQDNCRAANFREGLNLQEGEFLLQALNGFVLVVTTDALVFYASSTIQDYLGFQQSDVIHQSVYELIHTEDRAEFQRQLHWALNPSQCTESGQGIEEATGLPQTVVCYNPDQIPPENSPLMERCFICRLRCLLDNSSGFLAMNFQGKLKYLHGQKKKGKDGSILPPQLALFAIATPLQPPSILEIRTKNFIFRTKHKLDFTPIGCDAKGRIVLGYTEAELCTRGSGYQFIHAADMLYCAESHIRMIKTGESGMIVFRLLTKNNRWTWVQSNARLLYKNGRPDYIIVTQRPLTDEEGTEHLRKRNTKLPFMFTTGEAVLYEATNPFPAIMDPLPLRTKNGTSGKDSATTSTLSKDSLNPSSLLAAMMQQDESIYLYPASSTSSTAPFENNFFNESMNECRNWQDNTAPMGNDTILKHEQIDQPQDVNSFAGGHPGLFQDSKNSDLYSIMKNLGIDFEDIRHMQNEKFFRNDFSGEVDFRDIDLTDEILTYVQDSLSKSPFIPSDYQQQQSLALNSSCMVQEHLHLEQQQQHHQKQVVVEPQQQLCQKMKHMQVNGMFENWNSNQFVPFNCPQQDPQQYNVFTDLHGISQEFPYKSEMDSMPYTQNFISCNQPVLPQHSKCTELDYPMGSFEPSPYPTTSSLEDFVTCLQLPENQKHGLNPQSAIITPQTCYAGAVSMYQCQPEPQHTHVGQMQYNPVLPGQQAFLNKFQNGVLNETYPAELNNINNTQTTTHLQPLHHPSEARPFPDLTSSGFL
Retinoic acid receptor alpha (Homo sapiens), sequence (P10276 whole entry, looked up): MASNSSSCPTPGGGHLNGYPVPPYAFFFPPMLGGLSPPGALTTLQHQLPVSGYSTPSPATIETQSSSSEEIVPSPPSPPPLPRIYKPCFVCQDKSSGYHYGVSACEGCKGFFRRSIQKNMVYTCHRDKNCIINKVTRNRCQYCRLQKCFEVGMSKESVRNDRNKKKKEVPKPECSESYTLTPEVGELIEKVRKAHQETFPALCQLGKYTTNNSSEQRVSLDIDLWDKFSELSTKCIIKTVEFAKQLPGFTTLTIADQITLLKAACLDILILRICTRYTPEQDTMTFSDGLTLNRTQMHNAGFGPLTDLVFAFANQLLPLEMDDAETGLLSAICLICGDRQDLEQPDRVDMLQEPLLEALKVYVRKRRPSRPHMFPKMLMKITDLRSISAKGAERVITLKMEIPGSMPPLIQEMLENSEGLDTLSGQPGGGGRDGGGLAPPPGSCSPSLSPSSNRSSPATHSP
Transcription factor E2F1 (Homo sapiens), sequence (Q01094 whole entry, looked up): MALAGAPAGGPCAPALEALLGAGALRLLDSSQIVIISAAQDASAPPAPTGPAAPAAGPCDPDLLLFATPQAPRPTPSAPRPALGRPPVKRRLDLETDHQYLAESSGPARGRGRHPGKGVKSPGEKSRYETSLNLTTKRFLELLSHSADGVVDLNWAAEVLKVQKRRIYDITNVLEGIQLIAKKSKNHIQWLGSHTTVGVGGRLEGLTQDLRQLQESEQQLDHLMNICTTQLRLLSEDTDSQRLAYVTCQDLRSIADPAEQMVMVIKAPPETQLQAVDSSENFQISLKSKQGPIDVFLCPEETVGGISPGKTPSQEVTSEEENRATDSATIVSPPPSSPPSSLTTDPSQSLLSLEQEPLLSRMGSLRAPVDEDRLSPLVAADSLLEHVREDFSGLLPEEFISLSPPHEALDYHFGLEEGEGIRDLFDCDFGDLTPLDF

In the case of `c1ccc2cc3ccccc3cc2c1`, the outcome in [1], in [2], in [3], in assay [4], in [5] and in [6] was inactive. Also, the molecule was classed as inactive in assay [7], in assay [8], in assay [9], in assay [10], in [11] and in [12]. Further, the molecule was called inactive in assay [13], in assay [14], in assay [15], in assay [16], in assay [17] and in assay [18]. Moreover, the molecule was called inactive in assay [19].

As for `CC(C)c1nnc2ccc(-c3ocnc3-c3cc(F)ccc3F)cn12`, the result in [1], in assay [2], in [3], in assay [4], in [5] and in assay [6] was inactive. Further, the outcome in [7], in [8], in assay [9], in [10], in assay [11] and in assay [13] was inactive. Besides, the molecule was called inactive in assay [14], in assay [15], in assay [16], in assay [17], in assay [18] and in assay [19].

Consider `O=C(Cl)C(F)(F)C(F)(F)C(F)(F)C(=O)Cl`, for which the call in [1], in [2], in [3], in assay [4], in assay [5] and in [6] was inactive. For the same molecule, the molecule was called inactive in [7], in assay [8], in [9], in assay [10], in assay [11] and in assay [13]. Moreover, the call in assay [14], in assay [15], in [16], in assay [17], in assay [18] and in assay [19] was inactive.

`CC(C)CCCCCCOC(=O)C1CCCCC1C(=O)OCCCCCCC(C)C` (centres undefined): the result in [1], in [2], in assay [3], in [4], in [6] and in assay [7] was inactive. For the same molecule, the result in [8], in assay [9], in assay [20], in [10], in assay [11] and in [13] was inactive. Further, the molecule was classed as inactive in assay [14], in assay [15], in [16], in [17], in assay [18] and in [19]. Further, the AC50 in assay [5] was 84.8 µM (active).
